Data as given in the supplement of paper PMC10338343.
± gives the standard deviation. Whole data set: some 5,500 sequences, median “pre-steady-state target cleavage rate” near 0.1, cut for the highest 2% near 0.64. The entries come from a sample that favours the highest values as a whole.

tested on: MIWI (PIWIL1) piRISC loaded with piRNA #2 (30 nt); assay: pre-steady-state target cleavage rate (min^-1); MIWI and MILI are mouse PIWI proteins and EfPiwi is from a freshwater sponge; tags in brackets are library labels; higher = faster piRNA-guided slicing of the target; conditions: guide: piRNA #2 5'p-UUAGGUAACCCAGUAGAUCCAGAGGAAUUC; auxiliary factor: 500 nM mouse GTSF1
Experimental: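 Cleave-'n-Seq: a library of target RNAs (target site embedded in constant flanks, ACAGCATTCCGCGTTAGTGATATCCG... 5' flank; DNA-blocked outside the site) at 0.1 nM was incubated with 1 nM active mouse MILI or MIWI piRISC (synthetic 5'-monophosphorylated piRNA guide) with or without 500 nM mouse GTSF1 at 33 °C for 1 min to 16 h. Uncleaved targets were sequenced and normalised to non-target controls, and the pooled three trials were fitted to a burst-and-steady-state model to give the pre-steady-state cleavage rate (min^-1; k3 is constrained to at most 1e-4). Sequence is the target site only; target names encode pairing extent (gX:gY) and contiguous / 1-mismatch / 2-mismatch / bulge geometry. Fits with R² ≤ 0 are excluded.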

Row | Sequence | pre-steady-state target cleavage rate
1 | CUAUUCCUCUGGAUCUACUGGGUUACGUAA | 0.63 ± 0.047
2 | GAAUUCCUCUCGAUCUACUGGGUUACGUAA | 0.581 ± 0.067
3 | GAUUUCCUCAGGAUCUACUGGGUUACCUAA | 0.459 ± 0.046
4 | CUUAAGGAGUGGGAUCUACUGGGUUACCUAA | 0.0146 ± 0.0073
5 | CUUUUCCGUCUGGAUCUACUGGGUUACCUAA | 0.385 ± 0.039
6 | CUUUUCCUCUGGAUCUACUGGUGUUACCUAA | 0.00402 ± 0.0035
7 | CAAAUCCUCAGGAUCUACUGGGUUACCUAA | 0.754 ± 0.059
8 | CUAUUCCUCUGGAUACUACUGGGUUACCUAA | 0.422 ± 0.056
9 | GAAUUCCUCAGGUUCUACUGGGUUACCUAA | 0.539 ± 0.049
10 | CUUAUCCUCUGGAUCUACUCGGUUACCUAA | 0.0981 ± 0.018
11 | CUAUUCCUCGGAUCUACUGGGUUACCUAA | 0.447 ± 0.083
12 | CUUAUCCUCGUGGAUCUACUGGGUUACCUAA | 0.161 ± 0.032
13 | CUUAACCUGUGGAUCUACUGGGUAACCUAA | 0.0751 ± 0.013
14 | CUUUUCCUCAGGAUCUACUGGGUUACGUAA | 0.523 ± 0.067
15 | CUUUUCCUCUGGAUCUACUGGGUUACCAUAA | 0.422 ± 0.047
16 | CAAUUCCUCAGGAUCUACUGCGUUACCUAA | 0.674 ± 0.071
17 | CUAUUCCUCUGGAUCUACUGGAGUUACCUAA | 0.00422 ± 0.0041
18 | CUAUUCCUCUCGAUCUUCUGGGUUACCUAA | 0.803 ± 0.07
19 | CUUAACCUCUGGAUGUUCUGGGUUACCUAA | 0.244 ± 0.019
20 | CUUUUCCUCUGGAUCUAGAGGGUUACCUAA | 0.022 ± 0.0052
21 | CAAUUCCACUGGAUCUACUGCGUUACCUAA | 0.468 ± 0.067
22 | CUAUUCCUCUCGUUCUACUGGGUUACCUAA | 0.75 ± 0.077
23 | CUAUUCCAUCUGGAUCUACUGGGUUACCUAA | 0.537 ± 0.053
24 | CUUAACCUCUCGAUCUACUGGGUUACGUAA | 0.551 ± 0.037
25 | CUUAACGUCUCGAUCUACUGGGUUACCUAA | 0.357 ± 0.041

Row | Sequence | pre-steady-state target cleavage rate
26 | CUAUUCCUCUGGAUCUACUGGGUUACCAUA | 0.413 ± 0.054
27 | CUUAAGGAGACCUUCUACUGGGUUACGUAA | 0.00451 ± 0.0027
28 | CUAUUCCUCAGGAUCUACUGGGUUACGUAA | 0.499 ± 0.073
29 | GAAUUCCUCUUGAUCUACUGGGUUACCUAA | 0.74 ± 0.037
30 | CUAUUCCACUCGAUCUACUGGGUUACCUAA | 0.703 ± 0.037
31 | CUUUUCCUCUCGAUGUACUGGGUUACCUAA | 0.592 ± 0.043
32 | CUUAAGGUCUGGAUCUACAGGGUUACCUUA | 0.0564 ± 0.011
33 | CAUUUCCACUGGAUCUACUGGGUUACCUAA | 0.478 ± 0.058
34 | CAAUUCCUCCGGAUCUACUGGGUUACCUAA | 0.677 ± 0.096
35 | CUUAAGGUCUGGAUCUUCUGGGAUACCUAA | 0.0453 ± 0.017
36 | CAAUUCCUCUGGAUCUUCUGGGUUACCUAA | 0.49 ± 0.065
37 | CUAUUCCUCUGGCAUCUACUGGGUUACCUAA | 0.399 ± 0.1
38 | CUUUUCCUCUCGAUCUACUGGGUUACCUUA | 0.539 ± 0.05
39 | GAAUUGCUCAGGAUCUACUGGGUUACCUAA | 0.168 ± 0.037
40 | CUAAUCCUCUCGAUCUACUGGGUUACCUAA | 0.631 ± 0.042
41 | CUUUUCCUCUGGAUCUACACCGUUACCUAA | 0.0786 ± 0.0085
42 | GAAUUCCUCUGGUUCUACUGGGUUACCUUA | 0.427 ± 0.064
43 | CAUAACCUCUGGAUCUACUGGGUUACCUAA | 0.234 ± 0.033
44 | CAAUUCCUCUGGAACUACUGGGUAACCUAA | 0.235 ± 0.035
45 | CAAUUCGUCUGGAUCUACUGCGUUACCUAA | 0.376 ± 0.044
46 | CUUUACCUCUGGAUCUACUGGGUUUCCUAA | 0.167 ± 0.029
47 | GAAUUCCUCUCGAUCUUCUGGGUUACCUAA | 0.62 ± 0.064
48 | CAAUUCCUCUGCAUCUACUGCGUUACCUAA | 0.666 ± 0.058
49 | CAAUUCCUCUGGAUUACUGGGUUACCUAA | 0.692 ± 0.054
50 | CUUAUCCUCUGGAUACUACUGGGUUACCUAA | 0.419 ± 0.059

Row | Sequence | pre-steady-state target cleavage rate
51 | CUUAUCCUCUGGUUCUACUGGGUUACCUAA | 0.607 ± 0.047
52 | CUUAAGCUCCUGGAUCUACUGGGUUACCUAA | 0.181 ± 0.021
53 | GAAUUCCUCUCGGAUCUACUGGGUUACCUAA | 0.442 ± 0.048
54 | CUUAUCCUCUGGAUCUACAGGGUUACCAAA | 0.237 ± 0.03
55 | CAAUUCCUCUCGAUCUACAGGGUUACCUAA | 0.546 ± 0.038
56 | GAAUUCGUCUGGAUCUACUGGGUUAGCUAA | 0.293 ± 0.068
57 | CUUAAGGACUGGAUCAACUGGCUUACCUAA | 0.0268 ± 0.022
58 | GAAUUCCUCUGGAUCUAGUGGGUUUCCUAA | 0.108 ± 0.019
59 | CAAUUCCUCUGGAUCUACUGGGUUACGUAA | 0.598 ± 0.065
60 | CUUAUCCUCUGGAUCUACUGGGUUACCGUAA | 0.344 ± 0.063
61 | CUAUUCCUCUCGAUGUACUGGGUUACCUAA | 0.636 ± 0.045
62 | CUAUUCCUCACGAUCUACUGGGUUACCUAA | 0.659 ± 0.042
63 | CUUAUACCUCUGGAUCUACUGGGUUACCUAA | 0.389 ± 0.061
64 | CUAUUCCUCUAGAUCUACUGGGUUACCUAA | 0.67 ± 0.042
65 | CUAUUCCUCUGGAUCUACUGGGUUACCAAA | 0.477 ± 0.061
66 | CUAUUCCUCAGGUUCUACUGGGUUACCUAA | 0.584 ± 0.05
67 | CUUUUCCUCUGGAUCUACUGCCUUACCUAA | 0.0739 ± 0.012
68 | CAAUUCCUCUGGCAUCUACUGGGUUACCUAA | 0.636 ± 0.17
69 | CAUUUCCUCUGGUUCUACUGGGUUACCUAA | 0.772 ± 0.046
70 | CUUAACCUCUCGAUCUACUGGGUUACCUUA | 0.373 ± 0.034
71 | CUUAUCCUCUCGAUCUACUGGGUUACCAAA | 0.542 ± 0.041
72 | CUUAACCUCUGGAUCUACUGGGUAUGCUAA | 0.0233 ± 0.0061
73 | CUUAAGGAGUGGAUCUACUGGGUUACCGAA | 0.0437 ± 0.018
74 | CUAUAUCCUCUGGAUCUACUGGGUUACCUAA | 0.352 ± 0.071
75 | CUUAUCCUCUGCAUCUACUGCGUUACCUAA | 0.377 ± 0.032

Row | Sequence | pre-steady-state target cleavage rate
76 | GAAUUCCUCUGGUUCUACUGGGUUACGUAA | 0.618 ± 0.035
77 | GUAUUCCUCUGGUUCUACUGGGUUACCUAA | 0.0955 ± 0.034
78 | CUUAAGGUCUGGAUCUACUGGGUUUGCUAA | 0.0859 ± 0.018
79 | GAAAUCCUCUGGUUCUACUGGGUUACCUAA | 0.624 ± 0.05
80 | CUUAUCCUCUCGAUCUACUGCGUUACCUAA | 0.636 ± 0.048
81 | CUUAAGCUCUCGAUCUACAGGGUUACCUAA | 0.185 ± 0.012
82 | CUAUUCCUCUGGAUCUACUGGGUUUCCUAA | 0.344 ± 0.053
83 | GAAUUCCUCUGGAACUACUGGGUUACGUAA | 0.657 ± 0.04
84 | GAAUUCCUCUCGAUCAACUGGGUUACCUAA | 0.63 ± 0.051
85 | GAAUUCCUCUGGAACUAGUGGGUUACCUAA | 0.221 ± 0.027
86 | CAAUUCCUCGGAUCUACUGGGUUACCUAA | 0.47 ± 0.087
87 | CAAUUCCUCUCGAUCUACUGGGUUACCUAA | 0.822 ± 0.063
88 | CUUAACCUCUGGAUCUACUGGAGUUACCUAA | 0.00317 ± 0.0031
89 | CUAUUCCUCUGGAUUCUACUGGGUUACCUAA | 0.346 ± 0.047
90 | CUUAAGGAGAGCGAUCUACUGGGUUACCUAA | 0.00514 ± 0.003
91 | CAAUUCCUCUCGAUCUACUGGGUAACCUAA | 0.476 ± 0.058
92 | CUAUUCCUCAGGAUCUACUGCGUUACCUAA | 0.561 ± 0.069
93 | CAAUUCCUCUCGAUCUACUGGGUUACCAAA | 0.904 ± 0.073
94 | CUAUUCCUCUCGAUCUACUGGGUUACGUAA | 0.935 ± 0.047
95 | GAAUUCCUCUGGAAGUACUGGGUUACCUAA | 0.511 ± 0.047
96 | CUAUUCCUCUGCAUCUACUGGGUUACCUAA | 0.463 ± 0.04
97 | CAAUUCCUCUGGAUCUACUGGUGUUACCUAA | 0.0066 ± 0.0037
98 | CUAUUCCUCUGGAACUACUGGGUUUCCUAA | 0.337 ± 0.12
99 | CUUAACCUCUCGAUCUUCUGGGUUACCUAA | 0.47 ± 0.044
